Molecules are shown by their SMILES. Results filed as inconclusive are left out. Unmarked numbers belong to inactive results. Active and inactive are the calls of the source. The call rests on the fitted dose curve; in most records, active means well fitted curve in the direction sought with a large enough effect; inconclusive means small, poorly fitted or top-dose-only effect, or another doubt; inactive means no such curve, though single readings can be large; an effect the other way counts as inactive or inconclusive.

A short description of assay [1]: NS1 protein of Zika virus - qHTS assay to identify small molecule inhibitors in human HEK 293 cells (AID 1347053).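 Further: series mostly up to about 46 µM; plate controls were infected untreated cells for no effect and uninfected cells for full effect; nearly all actives have a fitted effect of over 55% in size.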 The gist of the method:
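Compound-treated (1 h pre-infection) HEK 293 cells infected with ZIKV MR766, MOI = 0.5; after 24 h at 37 C, NS1 read by TR-FRET; data normalized to uninfected and infected controls.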

The nature of assay [2]: qHTS of pediatric cancer cell lines to identify multiple opportunities for drug repurposing: Primary screen for TC32 cells (AID 1347089). Further: on the % scale 0 is the no-effect control and ±100 the full control effect; nearly all actives have a fitted effect of over 60% in size. The gist of the method:
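In the primary qHTS, MIPE compounds were tested at 11 concentrations (0.78 nM to 46 µM) and NPC compounds at 8 (0.59 nM to 46 µM) on TC32 cells for 48 h. CellTiter-Glo luminescence gave viability.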

Assay [3] in a line: qHTS of pediatric cancer cell lines to identify multiple opportunities for drug repurposing: Primary screen for DAOY cells (AID 1347090).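 Further: series mostly up to about 46 µM; plate controls were DMSO for no effect and bortezomib for full effect; nearly all actives have a fitted effect of over 55% in size.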 The gist of the method: (§1)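 Eight- or eleven-point concentration series, 48 h treatment at 37 degrees C in growth media; readout CellTiter-Glo luminescence. Potency and efficacy were taken from the concentration-response curves.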
Assay [4] in a line: qHTS of pediatric cancer cell lines to identify multiple opportunities for drug repurposing: Primary screen for SK-N-MC cells (AID 1347093).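 Further: series mostly up to about 46 µM; plate controls were DMSO neutral control for no effect and bortezomib for full effect.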 Summed up:
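Metabolically active cells were quantified by ATP-dependent luminescence (CellTiter-Glo, 15 min at room temperature) following 48 h treatment. Cells had been plated at 500-1,000 per well and settled for 5 h beforehand.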

A short description of assay [5]: qHTS of pediatric cancer cell lines to identify multiple opportunities for drug repurposing: Primary screen for BT-37 cells (AID 1347094).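 Further: series mostly up to about 57 µM; plate controls were DMSO for no effect and bortezomib for full effect.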 Summed up: (§2)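 Plated cells (500-1,000 per well, growth media) were allowed to settle for 5 hours, treated with compound dilutions for 48 hours, then lysed with CellTiter-Glo for 15 min at room temperature before luminescence reading.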

Assay [6] can be described thus: qHTS of pediatric cancer cell lines to identify multiple opportunities for drug repurposing: Primary screen for NB-EBc1 cells (AID 1347095).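 Further: plate controls were DMSO neutral control for no effect and bortezomib for full effect.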 Summed up:
as §2

The nature of assay [7]: qHTS of pediatric cancer cell lines to identify multiple opportunities for drug repurposing: Primary screen for U-2 OS cells (AID 1347096).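 Further: plate controls were DMSO wells for no effect and bortezomib positive control wells for full effect; nearly all actives have a fitted effect of over 50% in size.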 Summed up:
(§3)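 Cells (500-1,000/well) in growth media were settled 5 h at 37 degrees C, then given compounds for 48 h. Viability was read as CellTiter-Glo luminescence. Primary runs used MIPE at 11 points (0.78 nM-46 µM) and NPC at 8 points (0.59 nM-46 µM); follow-ups used 11 points.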

The nature of assay [8]: qHTS of pediatric cancer cell lines to identify multiple opportunities for drug repurposing: Primary screen for Saos-2 cells (AID 1347097). Further: on the % scale 0 is the no-effect control and ±100 the full control effect; nearly all actives have a fitted effect of over 40% in size. The gist of the method: as §2
Assay [9] in a line: qHTS of pediatric cancer cell lines to identify multiple opportunities for drug repurposing: Primary screen for SK-N-SH cells (AID 1347098).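 Further: DMSO served as neutral control and bortezomib at 2.3 µM as positive control; on the % scale 0 is the no-effect control and ±100 the full control effect; nearly all actives have a fitted effect of over 65% in size.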 The gist of the method: (§4)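 Cells (500-1,000/well) rested 5 h, then received compounds for 48 h; metabolically active cells were measured by CellTiter-Glo luminescence. Final concentrations spanned up to 46 µM (MIPE, 11-point) or 0.59 nM-46 µM (NPC, 8-point) in primary screens, 11-point in follow-ups.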

Assay [10] is described as follows: qHTS of pediatric cancer cell lines to identify multiple opportunities for drug repurposing: Primary screen for NB1643 cells (AID 1347099).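 Further: plate controls were DMSO neutral control for no effect and bortezomib positive control for full effect; nearly all actives have a fitted effect of over 50% in size.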 Summed up: as §2
Assay [11] is described as follows: qHTS of pediatric cancer cell lines to identify multiple opportunities for drug repurposing: Primary screen for LAN-5 cells (AID 1347100).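 Further: plate controls were DMSO neutral control for no effect and bortezomib positive control for full effect.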 The gist of the method: as §3
Assay [12] is described as follows: qHTS of pediatric cancer cell lines to identify multiple opportunities for drug repurposing: Primary screen for BT-12 cells (AID 1347101). Further: nearly all actives have a fitted effect of over 25% in size. Further: potency means the concentration at half of the fitted maximal effect.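 On activity change, negative = cytotoxic: plate controls were DMSO for no effect and bortezomib positive control for full effect.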 The gist of the method:
as §4

Assay [13] can be described thus: qHTS of pediatric cancer cell lines to identify multiple opportunities for drug repurposing: Primary screen for SJ-GBM2 cells (AID 1347091).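 Further: plate controls were DMSO neutral control for no effect and bortezomib for full effect.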 The gist of the method: as §1
A short description of assay [14]: qHTS of pediatric cancer cell lines to identify multiple opportunities for drug repurposing: Primary screen for A673 cells (AID 1347092). Further: on the % scale 0 is the no-effect control and ±100 the full control effect; nearly all actives have a fitted effect of over 45% in size. Summed up:
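48 h compound exposure, A673, 500-1,000 cells/well, 37 degrees C/5% CO2. MIPE: 11-point, 0.78 nM-46 µM; NPC: 8-point, 0.59 nM-46 µM (final). Readout CellTiter-Glo luminescence after 15 min RT.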

As to `O=c1[nH]cnc2c1ncn2[C@@H]1O[C@H](CO)[C@@H](O)[C@H]1O`, the Potency result in assay [1], in assay [2], in assay [3], in assay [4], in assay [5] and in assay [6] was “inactive” each time. The Potency entry in assay [7], in assay [8], in assay [9], in assay [10], in assay [11] and in [12] was “inactive” throughout.

On to `CN(N=O)C(=O)N[C@@H]1[C@@H](O)[C@H](O)[C@@H](CO)O[C@@H]1O`, for which the Potency entry in [1], in assay [2], in [13], in [4], in [5] and in assay [6] was “inactive” each time. The Potency entry in assay [7], in assay [8], in [9], in assay [10], in assay [11] and in assay [12] was “inactive” in each case.

For `O=C(O)Cc1sc(-c2ccccc2)nc1-c1ccc(Cl)cc1`, the Potency result in assay [1], in assay [2], in assay [13], in assay [14], in assay [4] and in assay [5] was “inactive” throughout. In addition, the Potency entry in assay [6], in assay [7], in assay [8], in assay [9], in assay [10] and in assay [11] was “inactive” in each case. Further, the Potency entry in [12] is “inactive”.

`O=C(O)COc1nn(Cc2ccccc2)c2ccccc12`: the Potency result in [1], in [2], in [13], in assay [14], in assay [4] and in assay [5] was “inactive” each time. The Potency entry in assay [6], in assay [7], in assay [8], in [9], in assay [10] and in assay [11] was “inactive” in each case. The Potency result in assay [12] was “inactive”.

With `[O-][n+]1cccc(CO)c1`, the Potency result in assay [1], in [2], in assay [13], in [14], in assay [4] and in assay [5] was “inactive” in each case. Moreover, the Potency entry in [6], in assay [8], in assay [9], in assay [10], in [11] and in assay [12] was “inactive” throughout.

Consider `NCCNCCNCCNCCN`, for which, in [1], the activity change, negative = inhibition was -10.7% [at 9.2 µM]. Moreover, the activity change, negative = cytotoxic in assay [2] was 6.7% [at 9.17 µM]; in [13] it was 0.237% [at 9.22 µM]; in [4], -17.1% [at 9.22 µM]; in assay [5], 7.77% [at 11.5 µM]; in [6] it was 2.04% [at 9.22 µM]; in [7], -3.22% [at 9.22 µM]. Also, the activity change, negative = cytotoxic was -19.8% [at 9.22 µM] in assay [8]; -8.89% [at 11.4 µM] in assay [9]; 0.713% [at 9.22 µM] in [10]; -15.5% [at 9.22 µM] in [11]; 0.69% [at 11.5 µM] in assay [12].

Turning to `O=C(O)c1ccccn1`, the Potency entry in assay [1], in assay [2], in assay [13], in [14], in assay [4] and in assay [5] was “inactive” throughout. The Potency entry in assay [6], in [8], in [10], in assay [11] and in assay [12] was “inactive” each time.

With `O=C(CCCN1CCN(c2ccccn2)CC1)c1ccc(F)cc1`, the Potency entry in assay [1], in assay [2], in assay [3], in assay [13], in assay [5] and in assay [6] was “inactive” each time. The Potency entry in [9], in assay [10] and in assay [11] was “inactive” each time.

Turning to `CCC(=O)Nc1ccc(O)cc1`, the Potency result in assay [1], in [2], in assay [13], in assay [14], in assay [4] and in [5] was “inactive” throughout. Further, the Potency entry in [6], in assay [7], in assay [8], in [9], in [10] and in assay [11] was “inactive” in each case. The Potency entry in assay [12] was “inactive”.

For the compound `COc1cc2[nH]c(=O)[nH]c(=O)c2cc1OC`, the Potency result in assay [1], in assay [2], in [13], in assay [14], in assay [4] and in [5] was “inactive” each time. Moreover, the Potency entry in [6], in assay [8], in assay [9], in assay [10], in [11] and in assay [12] was “inactive” throughout.

Regarding `Nc1ccc(S(=O)(=O)NC(=O)c2ccccc2)cc1`, the Potency result in assay [1], in [2], in assay [13], in assay [14], in assay [4] and in [5] was “inactive” throughout. In addition, the Potency result in [6], in [8], in assay [9], in assay [10], in [11] and in assay [12] was “inactive” in each case.

As for `CN1CCOC(c2ccccc2)c2ccccc2C1` (centres undefined), the Potency entry in [1], in assay [2], in assay [13], in assay [14], in assay [4] and in assay [5] was “inactive” in each case. Also, the Potency result in assay [6], in assay [7], in assay [8], in assay [9], in [10] and in [11] was “inactive” each time. The Potency result in [12] was “inactive”.

As to `O=S(=O)(O)c1cc(I)c(O)c2ncccc12`, the Potency entry in assay [1], in assay [2], in assay [13], in assay [4], in assay [5] and in assay [6] was “inactive” in each case. For the same compound, the Potency entry in [7], in [8], in assay [9], in assay [10], in [11] and in [12] was “inactive” in each case.

With `CC(C)(C)NCC(O)COc1ccc(NC(=O)NC2CCCCC2)cc1` (centres undefined), the Potency entry in [1], in assay [2], in assay [13], in assay [14], in assay [4] and in assay [5] was “inactive” throughout. Moreover, the Potency entry in assay [6], in assay [7], in [8], in assay [9], in assay [10] and in assay [11] was “inactive” each time. In addition, the Potency entry in assay [12] is “inactive”.

On to `CCC(=O)c1ccc(O)cc1`, for which the Potency entry in [1], in [2], in [13], in [14], in assay [4] and in assay [5] was “inactive” throughout. Further, the Potency entry in [6], in assay [7], in assay [8], in [9], in assay [10] and in assay [11] was “inactive” each time. Moreover, the Potency result in assay [12] is “inactive”.

Take `O=c1cc(CO)occ1O`: the Potency result in [1], in assay [2], in assay [13], in assay [14], in assay [4] and in assay [5] was “inactive” in each case. For the same compound, the Potency result in [6], in assay [7], in [8], in [9], in [10] and in [11] was “inactive” each time. Also, the Potency result in assay [12] is “inactive”.

As for `CC(C)(C)C(=O)NCCCC(=O)O`, the Potency entry in assay [1], in [2], in assay [13], in assay [14], in [4] and in assay [5] was “inactive” in each case. Moreover, the Potency entry in assay [6], in assay [7], in assay [8], in [9], in assay [10] and in [11] was “inactive” each time. Further, in assay [12], the Potency result is “inactive”.

As to `O=C(O)CN1C(=O)c2cccc3cccc(c23)C1=O`, the Potency entry in assay [1], in [2], in [3], in assay [13], in assay [4] and in assay [6] was “inactive” in each case. Besides, the Potency result in assay [7], in assay [9], in assay [10] and in assay [11] was “inactive” each time. Moreover, in assay [12], the Potency is 1 nM (active).
